PubChem BioAssay AID1508600 (Functional Genomics Laboratory (NCATS/FGL), 2020)
Among all 53,000 sequences or so, about 3,700 (7%) were called active.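 The calls were made as follows: active = gene knockdowns whose robust z-score for IL-1 alpha signal is at least 2 or at most -2, so actives lie on both sides; inactive = the rest.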 Many of the other results were omitted from the sample, so actives are more common in it than they were.

Test: Components of the Cytosolic LPS Sensing Pathway: Gene Identification via Genome-wide siRNA Screen;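 also: robust z of the log signal after scaling to non-targeting control siRNA wells of the plate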
Settings: RAW264.7 macrophages, IL-1a HTRF, actives lie on both sides, screened at 100 nM (by protocol), cells primed 5 h with Pam3CSK4 first
Summary of the method: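 Mouse macrophage line RAW264.7 is transfected with siRNA (100 nM final), grown 48h, primed with TLR ligand Pam3CSK4 5 h and given intracellular LipidA 24 h. IL-1a in supernatant is read by HTRF and viability by luminescence.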

z-score, active:
CGCCAUGUUUAACAAAUUGTT against Limk2 -2.22
GGCCAUUCUUUGUCACCCATT against Os9 -2.87
GGCUUACUUGAAGCAUUUATT against Plcb4 2.13
GGGAAUGGAGGUCCAGAUUTT against Spatc1l -2.33
GGUUCGUCGCCUUUUAGGGTT against Alx4 3.74
GGCUGUAAAACUCUGGUUUTT against Vmn1r195 2.82
GCGCAAUAUAGAGUCAUCATT against Rnls -2.83
GGAAGUGUAUUCAAGAAGUTT against Tapt1 3.02
CGAAGUCUGAAACACAUGUTT against A730018C14Rik 4.13
CGCAGUGAGGAGUAUGAAGTT against Nin 3.53
GGAUGAGUAUGAGAGGAAUTT against Dcp1a 2.51
GGCACCCGAGUAGGUCAAATT against Carhsp1 6.02
GGAAGCAAACUUAAAGUGUTT against Ewsr1 2.17
GGAGGAUCUUGAGUUGGAGTT against Nupr1l 2.32
GGCCUAGACAUACAUGAAATT against Bnip3l 2.93
GGUCAUCCUCAAGUCUCCUTT against Stmn3 -2.28
GGUCUUCUCCGAGUACUUUTT against Ap1m1 4.38
CCAUCAGUAUUCACAACAATT against Usp42 -3.12
CGACCAGAGUUAUCUGAAUTT against Ctf2 2.2
GGUCCACCUCAACAAGCUATT against Zfp536 2.57

z-score, inactive:
GGGUUAUCUAUGCAAAUCCTT against Odc1 0.569
GGCUAUGGAACAAAGUACUTT against Sostdc1 0.838
GCAUUGUGAGACUAACGUGTT against Dusp7 1.08
CCGUAAGCUGUCUCUUUGUTT against Pla2g4c -1.97
GCUUACCAGAUUGUAUGUATT against Mrgpra1 0.533
GGAUUCAAUUUUUUGCCAUTT against Pbdc1 -1.74
GCUUAUAAUGGCAAUAUUGTT against Nvl 0.275
CGAAGGUCUGUUCGAGAACTT against Morn4 0.668
GGAAGACUAGGAGAGACGGTT against Pqlc3 -0.739
GGGUUUGACUGUACAGUACTT against Adamts4 -1.29
GGUCAUCCGAUGCUUUGUATT against 4930515G01Rik -0.513
GGGCAACAUUUUUCAGUGCTT against Prox1 0.722
GGAUUAGCCUGGUCCUUUUTT against Dusp14 0.989
GGUCUGGAGACUUUCAGUCTT against Hexa 0.521
GGCUGAAUAAAAUAAGUGUTT against Adra1a -1.1
CCCUGUAUAUUGCAUUUCCTT against Pcdhb21 0.198
GCUGGAGAUGAUUGUCUGATT against Psmd8 -1.22
CGUGUGAAGAAAAUUGAUGTT against Mmp27 0.568
GGAUGAAGCCUUCAUCAGGTT against Adcy6 0.0162
CCUACUCUGGUAAAACCUUTT against Immp1l -0.365
GGCUGAUCUCUUUUGCCAGTT against Reg2 0.00409
CGGAAAAUUUGUUCCUGACTT against Rbm12b2 1.44
AAGCUUCAACAUCAGUUUGTT against Olfr1392 -1.54
GGAAUUCAUGAAGUAUAACTT against Myo5c 0.941
GGAACUUUUUAAGAUGCGUTT against Ranbp1 -0.36
CCUAUUGUAGCAAGUUACATT against H3c7 1.15
CCCUAUUAGUGGAAGCAUGTT against Zfp738 -1.94
CGGAGUUCAGCAUUUACCCTT against Shld2 0.428
GGAUUAAAUGGUGGUGGAGTT against Dnajb6 -1.1
GGCAAAUUCGAAAUAGACATT against Evx2 0.227
GAAGCUAGAAGAGAUUAAATT against Cep41 0.821
CCAAUGCCGCCAGAAGUUATT against Siah2 0.295
GGAACAUAUACUGGACAGATT against Zfp825 0.436
GGUGUUCAAAAUUCCUGCCTT against Mbl2 0.0864
GGCACCUGUUAAAAAUGAATT against Prag1 -0.771
GGUGUUUUAAGAUUGAAUGTT against Ccn1 0.782
GCUACUGAACGAGAAUGCCTT against Zc3h12a 0.394
CCAGCAUUAUCCAUAUCAATT against Nat2 0.786
GGUGCAGAGAAGUGUAACATT against Slc25a21 -1.6
GGCCUGUUUUUGCAUUUUATT against 9030612E09Rik -0.0316
GGCAGCCCUUUUGCUAAGATT against Neurod1 -0.0737
GGUUUUCCCUCCAGAUGAGTT against Mtch1 -0.336
CGACCUGAAAGAUUCGGAATT against Ppara -1.04
GGUAGACCUAGAACAGCACTT against Ttyh2 -0.495
GGUGACAUUUGAAAAUGUCTT against Slc25a12 0.411
GCAGCUCAAUUAGAGUCCATT against Gart -0.11
GGUCUACUGGCGUAAUUACTT against Vsig4 -0.365
GGCAUCUUCGAAAAAUGAUTT against Reck -0.552
CCCUCAUUCUCUAGCGUGATT against H2-K1 -1.07
GGGAUUUAGCACAAGAUACTT against Brinp3 0.606
GGACUGGUUCAUCCUUGUGTT against G6pc 0.922
GCUGCACGCACUGAUCAAGTT against Tjap1 1.02
GGUUAUGGAGACAAAGGAUTT against Sik1 -1.33
CCAGGUUGAUGAUUUCAACTT against Tbcc -1.43
CCCUGUAGAAAUUCAAGCCTT against Lyrm4 0.38
GGGCAGUAAGACCUUCAUGTT against Dhcr24 0.685
GGCCACAAACAGAAUUAUCTT against Mrpl2 -0.219
GGAGAAAUAACUGAAAUUCTT against Klhl13 -0.816
GCUCUGAUAUUCUCAUCAATT against Olfr39 1.25
GCACAUCAACAUUGAUACUTT against Atp11c -0.0521
GAGAAAGAUAAUUACCUGGTT against Tnfrsf22 0.552
GCGACAACUUAAAGACCGGTT against Cand2 0.0878
GGCAUUCCAGAGAAAGCGUTT against F3 -1.33
GCUACUGCACAAAGUUACGTT against Ankrd36 -0.0351
GCACUGAGCUUGACAAAGATT against Upp2 -0.174
GGCUUACACAAAAAUCUGUTT against Camk2d -0.36
GGAGCUUCGUGGAUAAGAGTT against Padi3 -1.79
CGAAGAAAACCAUAAGGACTT against Bdnf -0.876
GGAAAAAGCACCAUUGUGATT against Gnao1 -0.819
CCUUCUUGUGGGAGUGAAATT against Chodl -0.0597
CCCUGGUCGUCAUUUUCAATT against Morc2b 1.54
CCAUGUCAGUUACAAUGCGTT against Gja6 1.54
CCCAGGCACUUGUUUACAGTT against Stim2 -0.454
GCGGCUACGUGUUUGACUATT against Csnk1g2 -0.735
GGUUCUUUGGCUCUGUAUGTT against Atp5c1 -0.64
CGGUCAACAUCAAUGGUAATT against Gkn1 -1.28
GGACAACUUCAACAGCACUTT against Rab13 -1.31
GGAGAUGAACAAGGACCUATT against Apoa1 0.717
GGCAACAAUGGUUGUCUUGTT against Ctsr 0.515
GGUGUCCAAUUGCCCUAUCTT against Tnfrsf12a -1.98
GCUAUUUUGGGACGAGUCATT against Col13a1 -0.7
GGCUUUAAUCCUAACCCUATT against Zfp3 -0.658
GGAAAUGGAUCCAGAAUAUTT against Smarca1 -1.12
GGAACUGCCCAGUUCUUAATT against Ppan 0.424
GGAUCAACGGAUUUUAGAATT against Gcfc2 1.21
GGAGGCAGUGUUUUGUCAATT against Fgd4 -0.912
GGGAGUAGAGAUCAAAGGCTT against Cfb -0.0723
GGUUUCAUUUUUCGAGGAGTT against Cit -0.269
